A short description of test [1]: qHTS profiling of the MIPE4 collection as inhibitors of Plasmodium falciparum (3D7) proliferation (AID 743344).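 Further: scaled between DMSO vehicle wells and 0.29 µM artemisinin as full inhibition.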 To be noted: P. falciparum 3D7 in erythrocytes, SYBR Green DNA fluorescence, 72 h; at 28.5 µM unless noted. An outline of the steps:
(§1)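 Erythrocytes infected with P. falciparum (0.3% parasitemia, 2.5% hematocrit) incubated with compounds 72 h at 37 C, 5% CO2. Lysis with saponin/Triton buffer containing SYBR Green I, overnight at room temperature in the dark; DNA fluorescence (485/535 nm) normalised to 0.29 uM artemisinin and DMSO.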
A general note: In qHTS, concentration-response curves come from the screen itself.

Test [2] in a line: qHTS profiling of the MIPE4 collection as inhibitors of Plasmodium falciparum (DD2) proliferation (AID 743345). Particulars: P. falciparum Dd2 in erythrocytes, SYBR Green DNA, 72 h; at 28.5 µM unless noted. In short, it runs like this:
as §1

Test [3] is described as follows: qHTS profiling of the MIPE4 collection as inhibitors of Plasmodium falciparum (DD2) proliferation (Rep 2) (AID 743346). Particulars: P. falciparum Dd2 in erythrocytes, SYBR Green DNA, 72 h; at 28.5 µM unless noted. In short, it runs like this:
as §1

A short description of test [4]: qHTS profiling of the MIPE4 collection as inhibitors of Plasmodium falciparum (HB3) proliferation (AID 743347).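 Further: plate controls were DMSO vehicle wells for no effect and artemisinin wells for full effect.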 Particulars: P. falciparum HB3 in erythrocytes, SYBR Green DNA, 72 h; at 28.5 µM unless noted. In short, it runs like this: as §1
Test [5] is described as follows: High-throughput drug toxicity screening in the BPDCN cell line Gen2.2 (AID 1224824).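 Further: cells exposed to compounds for 48 h before reading.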 To be noted: Gen2.2 BPDCN cells; at 45.8 µM (top of the series) unless noted. An outline of the steps: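 Gen2.2 cells, 500 per well in phenol red-free RPMI with 10% FBS, exposed to compounds 48 h at 37 C, 5% CO2; viability by CellTiter-Glo luminescence. Percent activity scaled to DMSO (100%) and 9.2 uM bortezomib final (0%).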

Test [6] is described as follows: High-throughput drug toxicity screening in the BPDCN cell line Cal-1 (AID 1224825). To be noted: Cal-1 BPDCN cell viability, qHTS; at 45.8 µM (top of the series) unless noted. An outline of the steps:
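Exponentially growing Cal-1 cells, 500 per well in phenol red-free RPMI with 10% FBS, were exposed to compounds for 48 h at 37 °C, 5% CO2. Viability was read by CellTiter-Glo luminescence and normalised to DMSO (100%) and 9.2 uM bortezomib (0%).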

The nature of test [7]: qHTS assay for measurement of the activity of small molecule inhibitors on Zika virus induced Caspase-3 activity in human astrocytoma cells (AID 1224859; active means well fitted curve in the direction sought with a large enough effect; an effect the other way counts as inactive or inconclusive; further: potency means the concentration at half of the fitted maximal effect). An outline of the steps: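 Luminescent caspase-3/7 read-out (30 min reagent, room temperature) in human SNB-19 cells infected 6 h with ZIKV (2 FFU/cell) after 1 h compound pre-incubation; Data were normalised to uninfected and infected wells.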

Test [8] is described as follows: qHTS Assay for Identifying Gametocytocidal Compounds (AID 743244; active means well fitted curve in the direction sought with a large enough effect; an effect the other way counts as inactive or inconclusive;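 further: on the % scale 0 is the no-effect control and ±100 the full control effect; actives lower the fluorescent signal which means gametocytes are killed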). To be noted: P. falciparum 3D7 stage III-V gametocytes, alamarBlue, 72 h; max response: stronger effect = lower value. An outline of the steps: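 Viability read-out was resazurin reduction (alamarBlue, 24 h) measured at Ex 525/Em 598 nm. Beforehand, late-stage (III-V) 3D7 P. falciparum gametocytes at 20,000 cells/well were incubated with compound 72 h at 37C under 5% CO2.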

A short description of test [9]: qHTS profiling for inhibitors of Plasmodium falciparum (3D7) proliferation (AID 743322).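 Further: infected erythrocytes exposed to compound for 72 h before lysis; 100% = DMSO vehicle wells and 0% = 0.29 µM artemisinin.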 To be noted: P. falciparum 3D7 proliferation; at 28.7 µM (top of the series). An outline of the steps: as §1
A short description of test [10]: qHTS profiling for inhibitors of Plasmodium falciparum (DD2) proliferation (AID 743323). Particulars: lower = more inhibition; at 28.7 µM (top of the series). In short, it runs like this:
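SYBR Green fluorescence (ex 485, em 535 nm) of lysed cultures gives parasite DNA content; wells normalized to artemisinin (0.29 uM) and DMSO controls. Infected red cells: 0.3% parasitemia, 2.5% hematocrit, 72 h, 37 C.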

A short description of test [11]: qHTS profiling for inhibitors of Plasmodium falciparum (HB3) proliferation (AID 743324; active means well fitted curve in the direction sought with a large enough effect; an effect the other way counts as inactive or inconclusive;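 further: 100% = DMSO vehicle wells and 0% = artemisinin-treated control wells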). To be noted: Plasmodium falciparum HB3 blood-stage proliferation; at 28.7 µM (top of the series). In short, it runs like this:
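P. falciparum HB3 grown in erythrocytes (0.3% parasitemia, 2.5% hematocrit final) with compound for 72 h at 37 C, 5% CO2. Parasite DNA detected by SYBR Green after saponin/triton lysis overnight; normalized to 0.29 uM artemisinin and DMSO.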

Test [12] can be described thus: qHTS Screen of the MIPE 4.0 Collection Against Ewings Sarcoma (RDES) (AID 1259252; active means well fitted curve in the direction sought with a large enough effect; an effect the other way counts as inactive or inconclusive; further: nearly all actives have a fitted effect of over 35% in size; further: potency means the concentration at half of the fitted maximal effect). In short, it runs like this: (§2)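 Measured: ATP luminescence (CellTiter-Glo) 10 min after reagent addition, following 48 h drug treatment. Relative luciferase units converted to percent activity, with no-cell wells as full and DMSO wells as zero inhibition.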
Test [13] in a line: qHTS Screen of the MIPE 4.0 Collection Against Ewings Sarcoma (TC71) (AID 1259253; active means well fitted curve in the direction sought with a large enough effect; an effect the other way counts as inactive or inconclusive; further: potency means the concentration at half of the fitted maximal effect; nearly all actives have a fitted effect of over 40% in size). In short, it runs like this: as §2
Test [14] can be described thus: qHTS Screen of the MIPE 4.0 Collection Against Ewings Sarcoma (EW8) (AID 1259255; active means well fitted curve in the direction sought with a large enough effect; an effect the other way counts as inactive or inconclusive; further: potency means the concentration at half of the fitted maximal effect; nearly all actives have a fitted effect of over 35% in size). In short, it runs like this: as §2
A short description of test [15]: qHTS assay for small molecule agonists of the antioxidant response element (ARE) signaling pathway measured by Nrf2-dependant transcriptional activity - cell viability counter screen (AID 720653; active means well fitted curve in the direction sought with a large enough effect in the repeat runs; an effect the other way counts as inactive or inconclusive; further: on the % scale 0 is the no-effect control and ±100 the full control effect). Particulars: ARE-bla HepG2 viability, CellTiter-Glo ATP luminescence, 16 h; max response: stronger effect = lower value. In short, it runs like this:
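ARE-bla HepG2 cells (2,000/well) rested 5 hrs at 37C/5% CO2, then exposed to compounds in DMSO for 16 hrs. Viability was read in the same wells as intracellular ATP by luminescence, 30 min at room temperature after reagent addition.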

Test [16] is described as follows: qHTS assay for cell viability of the p53RE-bla HCT-116 cell line (AID 743292; active means well fitted curve in the direction sought with a large enough effect; an effect the other way counts as inactive or inconclusive; further: on the % scale 0 is the no-effect control and ±100 the full control effect; nearly all actives have a fitted effect of over 55% in size). In short, it runs like this: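 Intracellular ATP of p53RE-bla HCT-116 cells measured by luciferase luminescence following 16 h compound incubation at 37 C; DMSO-only wells served as vehicle controls.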

From PubChem BioAssay (NCATS) come the findings set out here.

Molecules are shown by their SMILES. Values joined by “and” are separate entries in the source; they are usually repeats but may differ in a detail not shown here. Equal values may be shown once. Inconclusive results are not listed. Active and inactive are the calls of the source. Unless noted, how the calls were made is not given here.

The compound `COCCCCC(=NOCCN)c1ccc(C(F)(F)F)cc1` gave a parasite growth, % of DMSO control in test [1] of 47.6%. The same compound returned a parasite growth remaining, % of DMSO control (lower = more inhibition) in [2] of 56.9%. In test [3], the parasite growth, % of control (lower = inhibition) was 49%. The same compound displayed a growth, % of control in test [4] of 47.6%. In addition, the cell viability, % of control (lower = more cytotoxic) in test [5] came to 56%. For the same compound, in [6], the viability (% of control) stood at 88.3%. Further, the Potency result in test [7] is “inactive”.

Turning to `CC(C)(C(=O)NCC(F)(F)C(F)(F)F)C(=O)N[C@@H]1C(=O)Nc2ccccc2-c2ccccc21`, in test [8], the max response is 8.7% (inactive). For the same compound, in test [9], the remaining parasite growth % (stronger effect = lower value) is 5.09%. Also, the activity, percent of control in [10] was 4.91%. Moreover, the remaining proliferation (% of control), lower = more inhibition in test [11] was -0.0337%. This compound displayed a parasite growth, % of DMSO control in [1] of 8.18%. For the same compound, the parasite growth, % of control (lower = inhibition) in test [3] amounted to 11.3%. The same compound yielded a growth, % of control in [4] of 10.3%. Also, the cell viability, % of control (lower = more cytotoxic) in [5] worked out at 71.1%. Also, in [6], the viability (% of control) worked out at 5.17%. The Potency result in test [7] was “inactive”.

Compound `Clc1cc(Cl)cc(CNc2ncncc2-c2ccc3c(c2)OCO3)c1` yielded a parasite growth, % of DMSO control in test [1] of 18.8%. The parasite growth, % of control (lower = inhibition) in [3] turned out to be 28.4%. The growth, % of control in test [4] was 10.2%. The cell viability, % of control (lower = more cytotoxic) in [5] was found to be 44.1%. Moreover, the viability (% of control) in [6] was 11.1%. In addition, the Potency result in test [7] is “inactive”.

`c1ccc2c(Cc3c[nH]c4ccccc34)c[nH]c2c1` had a parasite growth, % of DMSO control in [1] of 22.8%. Besides, the parasite growth remaining, % of DMSO control (lower = more inhibition) in [2] was 60.6%. For the same compound, the cell viability, % of control (lower = more cytotoxic) in test [5] turned out to be 29.3%. Also, in [6], the viability (% of control) was 13.2%. In addition, the values for the Potency in [12], in test [13] and in test [14] were 2.64 µM (active), 4.18 µM (active) and 14.8 µM (active), respectively.

In test [1], `Clc1ccc(CCC(Cn2ccnc2)Sc2c(Cl)cccc2Cl)cc1` (stereo not given) had a parasite growth, % of DMSO control of 5.77%. Besides, the parasite growth, % of control (lower = inhibition) in test [3] was determined as 10.3%. For the same compound, the growth, % of control in test [4] was 3.43%. In test [5], the cell viability, % of control (lower = more cytotoxic) was 177%. Further, the viability (% of control) in [6] is 67.7%. Further, in test [12], the Potency entry is “inactive”.

For the compound `Cc1c(NC(=O)c2ccc(C(C)(C)C)cc2)cccc1-c1cn(C)c(=O)c(Nc2ccc(C(=O)N3CCOCC3)cc2)n1`, the parasite growth, % of DMSO control in [1] is 5.68%. This compound returned a parasite growth remaining, % of DMSO control (lower = more inhibition) in [2] of 6.89%. Moreover, in [3], the parasite growth, % of control (lower = inhibition) is 10.1%. In addition, in test [4], the growth, % of control is 5.53%. For the same compound, the cell viability, % of control (lower = more cytotoxic) in [5] is 29.7%. Also, in test [6], the viability (% of control) stood at 42.2%. In addition, the Potency in test [7] was 11.8 µM (active); in [14], 20.9 µM (active).

In the case of `CO[C@@H](C(=O)N1Cc2[nH]nc(NC(=O)c3ccc(N4CCN(C)CC4)cc3)c2C1)c1ccccc1`, the remaining parasite growth % (stronger effect = lower value) in test [9] was 5.46%. The activity, percent of control in test [10] stood at 24.6%. Also, the remaining proliferation (% of control), lower = more inhibition in test [11] is 7.25%. In test [1], the parasite growth, % of DMSO control was found to be 6.06%. The parasite growth remaining, % of DMSO control (lower = more inhibition) in test [2] is 12.3%. The parasite growth, % of control (lower = inhibition) in test [3] turned out to be 10.5%. Besides, the growth, % of control in [4] amounted to 3.96%. Further, the cell viability, % of control (lower = more cytotoxic) in test [5] is 134%. Also, the viability (% of control) in [6] was 6.89%. The Potency result in [7] was “inactive”. For the same compound, the Potency in test [14] is 0.0935 µM (active).

Consider `NC(CO)(CO)CCc1ccc(Sc2cccc(OCc3ccccc3)c2)cc1Cl`, for which the remaining parasite growth % (stronger effect = lower value) in [9] was -0.423%. The activity, percent of control in test [10] is 1.55%. Further, the remaining proliferation (% of control), lower = more inhibition in [11] is -1.39%. The compound also showed a parasite growth remaining, % of DMSO control (lower = more inhibition) in test [2] of 8.96%. Moreover, the parasite growth, % of control (lower = inhibition) in test [3] came to 15.3%. The growth, % of control in test [4] turned out to be 6.89%. For the same compound, the cell viability, % of control (lower = more cytotoxic) in test [5] is 7.64%. The viability (% of control) in [6] came to 5.26%. In test [7], the Potency entry was “inactive”.

`O=C(NOCC(O)CO)c1cc(Br)c(F)c(F)c1Nc1ccc(I)cc1F` (stereo not given) gave a parasite growth, % of DMSO control in test [1] of 89.4%. This compound also gave a parasite growth remaining, % of DMSO control (lower = more inhibition) in [2] of 87.4%. For the same compound, the parasite growth, % of control (lower = inhibition) in [3] stood at 100%. The same compound had a growth, % of control in test [4] of 77.4%. The cell viability, % of control (lower = more cytotoxic) in [5] was determined as 1.76%. Moreover, the viability (% of control) in test [6] was determined as 57.3%. Moreover, in test [7], the Potency entry was “inactive”.

As to `O=c1[nH]cnc2c1ncn2[C@H]1CC[C@@H](CO)O1`, the max response in test [15] was 7.68% (inactive) and 6.47% (inactive); in test [8], -6.96% (inactive). Further, the Potency entry in test [16] and in test [7] was “inactive” in each case. The compound further showed a parasite growth, % of DMSO control in test [1] of 178%. In [2], this compound returned a parasite growth remaining, % of DMSO control (lower = more inhibition) of 97.1%. The parasite growth, % of control (lower = inhibition) in test [3] was determined as 101%. The cell viability, % of control (lower = more cytotoxic) in [5] is 93.2%. Also, in [6], the viability (% of control) is 121%.
